# According to PMC7819943, “Rice protein-binding microarrays: a tool to detect cis-acting elements near promoter regions in rice”:
# Over roughly 39,000 sequences, “fluorescence intensity (a.u.)” has its median near 4,300; the highest 2% begin near 39,000. What follows is part of a selection rich in the highest values, with near analogues and random picks from the rest.
# Biological target: T1, OsSMF1 (Oryza sativa, UniProt Q6ZLB0 1-436)
# T1 sequence: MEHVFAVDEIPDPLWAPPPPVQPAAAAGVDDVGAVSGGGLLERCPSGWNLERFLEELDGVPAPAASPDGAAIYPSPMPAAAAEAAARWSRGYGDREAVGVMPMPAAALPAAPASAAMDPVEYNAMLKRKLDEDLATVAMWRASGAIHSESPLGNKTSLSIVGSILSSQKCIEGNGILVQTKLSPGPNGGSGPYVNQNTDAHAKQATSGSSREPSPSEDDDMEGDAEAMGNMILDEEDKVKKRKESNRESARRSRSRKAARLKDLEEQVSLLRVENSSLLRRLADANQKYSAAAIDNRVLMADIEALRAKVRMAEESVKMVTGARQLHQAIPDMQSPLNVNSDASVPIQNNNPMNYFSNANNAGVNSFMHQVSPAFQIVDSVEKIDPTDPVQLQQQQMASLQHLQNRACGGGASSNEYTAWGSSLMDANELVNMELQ
# Test: protein-binding microarray (RPBM); PBS, 2% BSA, 51.3 ng/ul salmon testes DNA, 50 uM zinc acetate, 200 nM TF, 25 C, 1 h; high values mean tight binding
# Conditions: protein: recombinant; tags: N-terminal polyhistidine and DsRed monomer fusion (pET32a); chain copies: 2; label: CyDye5-dUTP incorporated in the synthesized complementary strand; 3' TTTTT single-stranded linker to array surface; dsDNA, one strand shown
# Method in brief: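 Binding signal is reported as fluorescence intensity per feature (arbitrary units) from an Axon 4000B scanner. Incubation used 200 nM of each Ni–NTA-purified, N-terminally polyhistidine- and DsRed-fused transcription factor from E. coli BL21-CodonPlus on a double-stranded custom Agilent array for 1 h at 25 °C, with 50 µM zinc acetate in the buffer, followed by washing.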
row,Sequence,binding signal
1,GAGCCACGGTGGAAGGGTATAATCGTAATTTCGCGTATGGCGGAGTCACCTAGTGCAG,3370 fluorescence intensity (a.u.)
2,GTTGTTGATGTGATTGTGTGTATTCAAGTAGAGATTGGGTCGGAGTCACCTAGTGCAG,3240 fluorescence intensity (a.u.)
3,TCTCCCCAGATTTCCCCTTCCATTCCGCCTCCCGATCGCTCGGAGTCACCTAGTGCAG,43300 fluorescence intensity (a.u.)
4,TGTGAATTACTAGTAGTACGTAAGCATAAATACGCCACCCCGGAGTCACCTAGTGCAG,3550 fluorescence intensity (a.u.)
5,TGTTTGTAAAGTAGAGCGTGCATGTGTGCGTTCTTAAGGTCGGAGTCACCTAGTGCAG,3590 fluorescence intensity (a.u.)
6,TAAATTTCAAATTCGTGCCACATAGGTCCTTTTCCTCACACGGAGTCACCTAGTGCAG,4670 fluorescence intensity (a.u.)
7,AGCGGCGTCGTCTCGGCGGTGGCCGGTGCCACGGCGGCGGCGGAGTCACCTAGTGCAG,6200 fluorescence intensity (a.u.)
8,GGAAGGAGACTGCTTGGTCACTAATTTAATCTGCTACTACCGGAGTCACCTAGTGCAG,3140 fluorescence intensity (a.u.)
9,GTGTCTGCCTCCGCGTCCGCTTCGTCACGGCGGTGTCGGTCGGAGTCACCTAGTGCAG,5900 fluorescence intensity (a.u.)
10,TATATATGGCCTTTGGTCTGCATAGCTGTCCACGTCATCACGGAGTCACCTAGTGCAG,42200 fluorescence intensity (a.u.)
11,CTCCTCCTCCGGCCACGTCGACGTCGCACCAACCGCCGCCCGGAGTCACCTAGTGCAG,14700 fluorescence intensity (a.u.)
12,AGCAACCAAATCTTCCCAATTCTCACTTGCTCCTAGATACCGGAGTCACCTAGTGCAG,3840 fluorescence intensity (a.u.)
13,TAAGAAAACTACAGCTTTATTACTCAAACTTAATATTAACCGGAGTCACCTAGTGCAG,39800 fluorescence intensity (a.u.)
14,GCACAACCGCACACGAGACGACGTCACCCACAACCGCACGCGGAGTCACCTAGTGCAG,6040 fluorescence intensity (a.u.)
15,CCTCCACCCTCACCGGCGCCACGCCGACGCCTCCGCCCTCCGGAGTCACCTAGTGCAG,5600 fluorescence intensity (a.u.)
16,CCATTCATGCCCGTGATATCCTGGCTCCACGAGCTCTGCTCGGAGTCACCTAGTGCAG,59000 fluorescence intensity (a.u.)
17,CTATGTTTTACACTTACACTCCTATCAAAATCCTACGTTTCGGAGTCACCTAGTGCAG,22600 fluorescence intensity (a.u.)
18,CTCAGTATATATGTTTTGAATTCATTATGACATCTTTACACGGAGTCACCTAGTGCAG,3360 fluorescence intensity (a.u.)
19,CAAGGGAGCTGGTAACACTCATCATTTCCGTTCTTCAAATCGGAGTCACCTAGTGCAG,3250 fluorescence intensity (a.u.)
20,ACGTCCACGAGTCCATGTCATGACACACCCCAAGTTGCTGCGGAGTCACCTAGTGCAG,5510 fluorescence intensity (a.u.)
21,TATAGCAAAGAAAAGTAAAATAAGAGGCATGAGCTCACGCCGGAGTCACCTAGTGCAG,37800 fluorescence intensity (a.u.)

row,Sequence,binding signal
1,ATTCTTTTACCGCGTTGATGAATCGGATTCGTTCCGGTTTCGGAGTCACCTAGTGCAG,3360 fluorescence intensity (a.u.)
2,TGATGTTCTTACTGGTGGTGCTGATGACAATACTGAACAGCGGAGTCACCTAGTGCAG,3840 fluorescence intensity (a.u.)
3,GGTCGACCCACCGTCTGCCACGTCAGCTTGCTGCCCACCACGGAGTCACCTAGTGCAG,48400 fluorescence intensity (a.u.)
4,CGTGCCGACGCGTGCCTCGCCAACGTGTCGCAACGCCTCACGGAGTCACCTAGTGCAG,8980 fluorescence intensity (a.u.)
5,CCACATGTCAGGATGCCACGTCATCTCTCTTTCCCCTCTTCGGAGTCACCTAGTGCAG,33600 fluorescence intensity (a.u.)
6,GAGCGCTGCGTGCGCGCGCGTCCGCGGCCACGCCATCCGCCGGAGTCACCTAGTGCAG,4600 fluorescence intensity (a.u.)
7,CAGAGTTCCGTTCTGAATTTCTGGTGAGTCATCTGCTGAACGGAGTCACCTAGTGCAG,8920 fluorescence intensity (a.u.)
8,TTGATGGCGATCTGCGAGGCCGTGCGGGTCACGGAGCGCGCGGAGTCACCTAGTGCAG,30900 fluorescence intensity (a.u.)
9,TAAACGCAAATTCTATATCACAACCACGTAAGTTTAGTAGCGGAGTCACCTAGTGCAG,3870 fluorescence intensity (a.u.)
10,GCTGCCAGCGCCGCCGCCACCTGTGTCGGCACGCGAGCGCCGGAGTCACCTAGTGCAG,3350 fluorescence intensity (a.u.)
11,TAAGTGGACCTATAGGTGCACACGTGGGGAGAGGGGCGTGCGGAGTCACCTAGTGCAG,5690 fluorescence intensity (a.u.)
12,GGAAAGAGAAGAGAGGAAAGAGAGATGACGTGGACACCTGCGGAGTCACCTAGTGCAG,21100 fluorescence intensity (a.u.)
13,TTTTAGTATATTTATATACTTTGTGCAAGGTGACATGTACCGGAGTCACCTAGTGCAG,3440 fluorescence intensity (a.u.)
14,AATCGGTGTCGTTTTGCACGGCGTGTGCCACGTCAGCGTTCGGAGTCACCTAGTGCAG,52000 fluorescence intensity (a.u.)
15,CATTCTCCTTCTCTCTCGTACGGCTAGAGGTTGAAGACGACGGAGTCACCTAGTGCAG,3760 fluorescence intensity (a.u.)
16,GATAATTAAGCTGATAGCGAGACATAACAAGCTCTGTTCTCGGAGTCACCTAGTGCAG,49600 fluorescence intensity (a.u.)
17,CTATACTATTAATATATGGTCTCATCTGTCATACATATATCGGAGTCACCTAGTGCAG,3830 fluorescence intensity (a.u.)
18,GACGGCGCGGTCGACCCGCCGTCTGCCACGTCAGCTTGCCCGGAGTCACCTAGTGCAG,27400 fluorescence intensity (a.u.)
19,ATAAAAGAGAAGAGCAGCAGGCCAGCTGCAGGACGGACTTCGGAGTCACCTAGTGCAG,3820 fluorescence intensity (a.u.)
20,AGTTTGCTGCCCACTTCAGTAGGTTACAATACAATTATACCGGAGTCACCTAGTGCAG,65300 fluorescence intensity (a.u.)
21,TGATAATAATTATTTCTTGGTCTTTAAATTAAGGGTGATTCGGAGTCACCTAGTGCAG,14800 fluorescence intensity (a.u.)
